Many of the other results were omitted from the sample, so hits are more common in it than they were.
Pf Dd2 inh – inhibitors of Plasmodium falciparum Dd2 growth; P. falciparum Dd2 growth, SYBR Green, 72 h; Potency, µM (highest dose often 28.9 µM), for inactives: at the top dose activity, negative = inhibition, hits mostly inhibitors; 120,000 tested, 4.3% active; active means well fitted inhibition curve with a large enough effect;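 further: plate controls were DMSO vehicle for no effect and reference drug for full effect; nearly all actives have a fitted effect of over 65% in size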
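Readout: SYBR Green fluorescence, 485 nm excitation, 535 nm emission, after ~16 h lysis at 37C. Before that, Dd2-infected red cells (2.5% hematocrit) grew 72 h with compound, 29 uM top final concentration.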
Numbers without * were called inactive; i = inactive; [ ] = another dose, or the depositor's remark. Potency means the concentration at half of the fitted maximal effect.

SMILES	Pf Dd2 inh
O=C(Cc1c[nH]c2ncc(-c3ccc(F)c(Cl)c3)cc12)NCc1cccnc1	4.47µM*
COc1ccccc1-c1nc(C(=O)N2CCOCC2)n2ccncc12	1.7%
CCC(=O)N1CCc2cc(Br)cc(S(=O)(=O)NCc3ccccc3)c21	i
O=C(Nc1ccc(-c2nnc3n2CCCC3)cc1)c1cc(F)ccc1F	i
CCCn1c(CCC(=O)Nc2cccc(CC)c2)nc2cccnc21	-7.5%
Nc1cncc(-c2nccc(N3CCC(O)CC3)n2)c1	-10.9%
CC(C)C[C@@H](NC(=O)C1=C[C@@H](NC(=O)Nc2ccc(F)cc2F)[C@@H](O)[C@H](O)C1)C(N)=O	4.8%
COc1cccc(N2CCN(C(=O)c3cccn3-c3nnc(N4CCCCC4)s3)CC2)c1	i
COc1cc(NC(=O)CN2C(=O)c3ccccc3Sc3ccc(C(=O)N4CCCC4)cc32)cc(OC)c1	7.94µM*
CN(Cc1ccc(-c2ccccc2)cc1)C(=O)c1ccc(C(F)(F)F)cc1	0.1%
CC(C)C[C@@H]1N[C@H](C(=O)NCCN2CCOCC2)Cc2cn(Cc3ccccn3)c3cccc1c23	i
CCC(C)Cn1c(COc2ccc(OC)cc2)nc2ccccc21 (stereo unspecified)	i
COCCN1C(=O)c2cccn2CC1CNC(=O)c1cccc(OC)c1 (stereo unspecified)	-7.1%
CCN1Cc2ccccc2NC(=O)C12CCNC2 (stereo unspecified)	-19.1%
CCC(CC)C(=O)NC[C@@H]1C=C(C)[C@H](Cc2nc3ccc(C)cc3[nH]2)C[C@H]1C(C)C	-11.8%[44.1 µM]
c1ccc(Cn2ccnc2C2CCN(c3ncnc4ccsc34)CC2)nc1	-1.8%
Cc1oc2c(c1C(=O)N1CCN(c3ccccc3)CC1)CN(Cc1ccccc1)CC2	5.01µM*
COc1cc2c(cc1OC)C(COc1ccc3c(C)cc(=O)oc3c1)N(C(=O)c1cccc(C)c1)CC2 (stereo unspecified)	5.01µM*
CC(C)NC(=O)N1C[C@@H](Oc2ccccc2)C[C@@H]1C(=O)N1CCOCC1	i
O=C1NCCCCCCN(C(=O)CN2CCCC2=O)[C@H]2C[C@H](c3nc(Cc4ccccc4)no3)C[C@@H]12	-29.3%
CCOC(=O)c1sc(NC(=O)c2cc3nc(-c4ccc(Br)cc4)cc(C(F)(F)F)n3n2)c(C(=O)OCC)c1C	39.4%
CCOCc1nc(C2CCCNC2)no1 (stereo unspecified)	37.1%
COc1ccccc1CCN1CCCC(CN(C)C(=O)C(=O)c2cccn2C)C1 (stereo unspecified)	14.1µM*
COCCn1cnc2ccc(OCc3ccc(C(F)(F)F)cc3)nc2c1=O	-2.4%[44.1 µM]
COc1ccc(-c2cnc(Nc3cc(F)cc(N4CCOCC4)c3)c3c2CCO3)cn1	11.2µM*
SMILES	Pf Dd2 inh
COc1ccc(CNC(=O)C(=O)NCC(c2ccc3c(c2)OCO3)N2CCOCC2)cc1 (stereo unspecified)	-4.8%
COC(=O)c1ccc2nc(C[C@@H]3C[C@@H](C(C)C)[C@H](CNC(=O)CCCC(=O)O)C=C3C)[nH]c2c1	-28.1%
COCCN1CCCCC(CC(=O)Nc2ccc(C)cc2)C1=O (stereo unspecified)	-12.1%
CCOc1ccc2c(n1)CCN(C(=O)c1ccc(OC)cc1)C2	-7.5%
N#Cc1ccccc1CN1CC[C@@H]2C(=O)NCCCCCCN(Cc3ccncc3)[C@@H]2C1	-47.2%
CC1CCc2c(sc(NC(=O)COc3ccccc3)c2C(=O)Nc2ccccc2Cl)C1 (stereo unspecified)	97.7%
CCC(=O)N1CCC2(CCC(=O)N(CC3CC3)CC2)CC1	-3.0%
COc1ccc(/C=C/C(=O)Nc2cccc(F)c2)cc1	i
CCn1ccc(C(=O)NCC2Cn3cccc3CN2Cc2ccccc2)n1 (stereo unspecified)	14.1µM*
COCC(=O)NC1CCC12CCN(C(=O)c1ccc(C#N)cc1)CC2 (stereo unspecified)	1.4%
Cc1cc(C)cc(-n2c(SCC(=O)Nc3ccc4c(c3)OCO4)nc3c([nH]c4ccccc43)c2=O)c1	-15.6%
c1cncc(-c2nc(-c3ccc(OC4CNC4)cc3)no2)c1	5.01µM*
COc1ccc(C(=O)NCCn2cc(SCC(=O)Nc3ccc(F)cc3)c3ccccc32)cc1	i
CCn1cc2nc(SCc3cccc(Cl)c3)n(Cc3ccc(C)cc3)c(=O)c2n1	i
CCOc1cccc(CNC(=O)c2noc(-c3ccc(F)cc3)n2)c1	30.6%
CN1CCN(C(=O)Cc2c[nH]c3ncc(-c4cccc(OC(F)(F)F)c4)cc23)CC1	i
COc1ccc(C2Cn3nnc(-c4noc(-c5ccsc5)n4)c3CO2)cc1 (stereo unspecified)	-5.6%
O=C(NCCCn1ccnc1)c1ccc(C2CCCNC2)cc1 (stereo unspecified)	11.7%
N#Cc1cccc(CN2CCCOCCNC(=O)CC2)c1	6.4%
COC(=O)c1ccc(Cl)cc1NC(=O)N(Cc1ccc(C)o1)C1CCN(C(C)=O)CC1	-21.4%
COc1cccc(CC(=O)N2CCC3(CC2)CC(O)CCO3)c1 (stereo unspecified)	6.7%
Cn1c([C@H]2CCN(S(=O)(=O)c3ccc(F)cc3)C2)nc2ccccc21	i
CC(C)C[C@@H]1N[C@H](C(=O)NCCCn2ccnc2)Cc2c[nH]c3cccc1c23	8.91µM*
CCC1c2nccn2CCCN1C(=O)c1ocnc1C (stereo unspecified)	8.6%
CCC1Oc2ccc(NC(=O)c3ccccc3F)cc2CN(Cc2ccc3c(c2)OCO3)C1=O (stereo unspecified)	i
SMILES	Pf Dd2 inh
C[C@]1(CO)[C@H]2Cc3sc(NC(=O)c4ccc(F)cc4)nc3[C@@H](CC(=O)N3CCOCC3)[C@]2(C)CC[C@H]1O	10µM*
CNC(=O)[C@@H]1CN(C(=O)Cc2ccc(OC)c(OC)c2)C[C@H]1COC	-11.0%
CC(C)c1ccc(C2c3c(oc4ccc(Cl)cc4c3=O)C(=O)N2CCCN2CCOCC2)cc1 (stereo unspecified)	6.31µM*
COc1ccc(CC(=O)N2C[C@H](c3nc(-c4cccnc4)no3)[C@@H](C)C2)cc1	i
CCCCCC(=O)N1CC[C@@H](CC(=O)NC2CC2)[C@@H](CC)C1	i
COc1ccc(OCCn2cc(C(=O)c3ccco3)c3ccccc32)cc1	1µM*
O=C(Cc1c[nH]c2ccccc12)NC1CCc2nn(CC3CC3)c(=O)n2CC1 (stereo unspecified)	13.2%
Cn1cccc1C(=O)N1CCn2c(nnc2[C@@H]2C[C@@H](O)CN2Cc2ccccc2)C1	-16.3%
Cc1[nH]c(=O)c(C#N)cc1C(=O)N1CCCC2(CCC(=O)N(C3CC3)C2)C1 (stereo unspecified)	-5.1%
CCNC(=O)CCc1c(CC)nn(-c2ccccc2)c1Oc1ccccc1F	i
COCc1cn(C[C@H]2CC3CCN2C[C@@H]3C(=O)Nc2ccccc2)nn1 (stereo partly specified)	28.3%[44.1 µM]
COc1cc(NC(=O)Cn2c(-c3ccc(F)cc3)nc(C)c(CCO)c2=O)cc(OC)c1	11.2µM*
Cc1ccccc1CSc1cn(CC(=O)N2CCCCCC2)c2ccccc12	-25.7%
O=C1NC[C@@H](CCC(=O)N2CCCCC2)N2C[C@@H](NC(=S)Nc3ccc(Cl)cc3)C[C@@H]12	6.31µM*
CNC(=O)c1cc(-c2ccc(O)c(F)c2)cc2c1OCCN2Cc1cccnc1	i
Cc1noc(C)c1S(=O)(=O)N1C[C@@H](F)C[C@H]1C(=O)N1CCc2ccccc2C1	i
